Read-out in assay [1]: Interleukin-1 alpha (IL1a), IL1A (gene 3552)
As to the kind of experiment: BSK_LPS_IL1a: BioMAP Diversity Plus: LPS Assay for Interleukin-1 alpha (IL1a) Biomarker Activity (AID 2283080). The settings on record: primary human HUVEC with PBMC; actives raise or lower the signal. An outline of the steps:
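ELISA read-out of IL-1 alpha from a human primary vascular co-culture (endothelium plus PBMC) under LPS, sampled 24 hours post-dosing. Activity was fitted in both directions relative to DMSO controls.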

Read-out in assay [2]: Monocyte Chemoattractant Protein-1 (MCP1), CCL2 (gene 6347)
Description: BSK_LPS_MCP1: BioMAP Diversity Plus: LPS Assay for Monocyte Chemoattractant Protein-1 (MCP1) Biomarker Activity (AID 2283081).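 On AC50: secreted MCP-1 protein quantified by ELISA in culture supernatant.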 The settings on record: primary human HUVEC with PBMC; actives raise or lower the signal. The gist of the method:
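Human endothelial–PBMC co-cultures were dosed with chemical, then LPS-driven MCP-1 levels were quantified by ELISA at 24 h. Activity in either direction was fitted versus DMSO negative control.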

Assay [3] is described as follows: BSK_LPS_PGE2: BioMAP Diversity Plus: LPS Assay for Prostaglandin E2 (PGE2) Biomarker Activity (AID 2283082). To be noted: primary human HUVEC with PBMC; actives raise or lower the signal. An outline of the steps: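 Primary human endothelial cells and blood mononuclear cells, co-cultured with LPS, receive test chemical; PGE2 ELISA follows at 24 h, with SRB-stained parallel cultures flagging cytotoxicity.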

Read-out in assay [4]: Macrophage colony-stimulating factor (MCSF), CSF1 (gene 1435)
As to the kind of experiment: BSK_LPS_MCSF: BioMAP Diversity Plus: LPS Assay for Macrophage colony-stimulating factor (MCSF) Biomarker Activity (AID 2283083). The settings on record: primary human HUVEC with PBMC; actives raise or lower the signal. An outline of the steps: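 ELISA readout of M-CSF after 24 h compound exposure in a human endothelial/PBMC co-culture. Activity, in either direction, is fitted relative to DMSO vehicle.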

Read-out in assay [5]: Tissue Factor, F3 (gene 2152)
Description: BSK_LPS_TissueFactor: BioMAP Diversity Plus: LPS Assay for Tissue Factor Biomarker Activity (AID 2283084). To be noted: primary human HUVEC with PBMC; actives raise or lower the signal. The gist of the method: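 ELISA signal for cell-surface Tissue Factor (CD142) was read 24 h after compound dosing of an LPS-stimulated human endothelial–PBMC primary co-culture. Gain or loss of signal was scored relative to DMSO.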

Read-out in assay [6]: Tumor necrosis factor (Homo sapiens) (UniProt P01375)
As to the kind of experiment: BSK_LPS_TNFa: BioMAP Diversity Plus: LPS Assay for Tumour Necrosis Factor alpha (TNFa) Biomarker Activity (AID 2283085). The settings on record: primary human HUVEC with PBMC; actives raise or lower the signal. An outline of the steps:
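ELISA-based TNFa endpoint in a human endothelial–PBMC co-culture sampled 24 h post-exposure. Curves were fitted in both directions using DMSO as baseline of activity.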

Read-out in assay [7]: CD38, CD38 (gene 952)
As to the kind of experiment: BSK_SAg_CD38: BioMAP Diversity Plus: SAg Assay for CD38 Biomarker Activity (AID 2283087). To be noted: primary human HUVEC with PBMC; actives raise or lower the signal. The gist of the method:
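Measures CD38 on a human endothelial/PBMC co-culture driven by SEB and TSST-1, 24 h after compound exposure, using ELISA with fluorescence detection; DMSO defines baseline for bidirectional curve fitting.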

Read-out in assay [8]: CD40, CD40 (gene 958)
Description: BSK_SAg_CD40: BioMAP Diversity Plus: SAg Assay for CD40 Biomarker Activity (AID 2283088). The settings on record: primary human HUVEC with PBMC; actives raise or lower the signal. The gist of the method: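 Compounds were dosed onto a human primary endothelial–PBMC co-culture, and after 24 h CD40 was quantified by ELISA using a fluorescence signal. Activity in either direction was fitted relative to DMSO.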

Read-out in assay [9]: CD69, CD69 (gene 969)
Description: BSK_SAg_CD69: BioMAP Diversity Plus: SAg Assay for CD69 Biomarker Activity (AID 2283089).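 On AC50: cell surface CD69 protein quantified by ELISA with fluorescence detection.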 To be noted: primary human HUVEC with PBMC; actives raise or lower the signal. An outline of the steps:
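Endothelial/PBMC co-culture; chemical added; 24 h incubation; CD69 ELISA with fluorescence detection; bidirectional fit vs DMSO.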

Read-out in assay [10]: Monocyte Chemoattractant Protein-1 (MCP1), CCL2 (gene 6347)
Description: BSK_SAg_MCP1: BioMAP Diversity Plus: SAg Assay for Monocyte Chemoattractant Protein-1 (MCP1) Biomarker Activity (AID 2283090). The settings on record: primary human HUVEC with PBMC; actives raise or lower the signal. The gist of the method:
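Values derive from bidirectional fitting of ELISA-measured MCP1 against DMSO controls. Readings were taken 24 h after dosing human vascular endothelial cells co-cultured with peripheral blood mononuclear cells under superantigen stimulation.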

Read-out in assay [11]: E-selectin (Homo sapiens) (UniProt P16581)
Description: BSK_SAg_Eselectin: BioMAP Diversity Plus: SAg Assay for Eselectin Biomarker Activity (AID 2283091). The settings on record: primary human HUVEC with PBMC; actives raise or lower the signal. An outline of the steps:
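Co-culture: HUVEC + PBMC. Dose compound; 24 h. ELISA for E-selectin. Bidirectional fit vs DMSO.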

Read-out in assay [12]: Monokine induced gamma interferon (MIG), CXCL9 (gene 4283)
As to the kind of experiment: BSK_SAg_MIG: BioMAP Diversity Plus: SAg Assay for Monokine induced gamma interferon (MIG) Biomarker Activity (AID 2283092). The settings on record: primary human HUVEC with PBMC; actives raise or lower the signal. An outline of the steps: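 Measures CXCL9 protein by ELISA in a human vascular primary-cell co-culture (umbilical vein endothelium with PBMC) 24 h after chemical addition. Activity is scored up or down from the DMSO control.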

Assay [13] can be described thus: BSK_SAg_PBMCCytotoxicity: PBMC Cytotoxicity Assessment in the BioMAP Diversity Plus: SAg Assay (AID 2283093).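 Further: PBMC viability measured as Alamar Blue reduction fluorescence at 546/580 nm; fitted both ways against DMSO so a hit may be loss or gain of signal.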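 On AC50: PBMC superantigen activated with SEB plus TSST-1 one hour after compound addition.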 The settings on record: primary human HUVEC with PBMC. An outline of the steps:
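Alamar Blue reduction (6 h, 546/580 nm) reports PBMC cytotoxicity after 90 h superantigen activation (SEB, TSST-1; 20 ng/mL final each) with 1 h compound pre-treatment. Gain or loss of signal fitted versus DMSO.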

Read-out in assay [14]: Interleukin-8 (IL8), CXCL8 (gene 3576)
Description: BSK_SAg_IL8: BioMAP Diversity Plus: SAg Assay for Interleukin-8 (IL8) Biomarker Activity (AID 2283094). To be noted: primary human HUVEC with PBMC; actives raise or lower the signal. The gist of the method: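 Primary human endothelial cells with PBMC, exposed 24 h; IL-8 determined by ELISA, analysed bidirectionally relative to DMSO.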

The nature of assay [15]: BSK_SAg_Proliferation: Cell Proliferation Assessment in the BioMAP Diversity Plus: SAg Assay (AID 2283095).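 Further: relative cell number as total protein by SRB absorbance in sub-confluent culture.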 To be noted: primary human HUVEC with PBMC. An outline of the steps: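 A human primary co-culture of umbilical vein endothelium and blood mononuclear cells receives compound; relative cell number is quantified at 96 h by SRB staining and 560 nm absorbance, with DMSO-referenced bidirectional curve fitting.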

Assay [16] is described as follows: BSK_SAg_SRB: Viability Assessment in the BioMAP Diversity Plus: SAg Assay (AID 2283096).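 Further: cells read one day after compound addition; hits may be either gain or loss of signal compared with DMSO.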 To be noted: primary human HUVEC with PBMC. The gist of the method:
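This overt-cytotoxicity endpoint quantifies protein in human endothelial/PBMC co-cultures at 24 h using SRB absorbance (560 nm) after trichloroacetic acid fixation. Values reflect signal change from the DMSO negative control, fitted bidirectionally.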

Read-out in assay [17]: Vascular cell adhesion molecule 1 (VCAM1), VCAM1 (gene 7412)
Description: BSK_LPS_VCAM1: BioMAP Diversity Plus: LPS Assay for Vascular cell adhesion molecule 1 (VCAM1) Biomarker Activity (AID 2283086). To be noted: primary human HUVEC with PBMC; actives raise or lower the signal. An outline of the steps: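 Measured by ELISA: VCAM-1 in LPS-activated HUVEC/PBMC co-cultures 24 h after treatment. Values reflect bidirectional fitting with DMSO as baseline.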

Several values for one entry are separate records, joined by “and”; a condition that tells them apart may be missing. Equal entries are not always repeated. A structure can be active in one record and inactive in another. Activity calls are given as the source filed them. How the source made its calls: active means hit-call score of the fitted dose curve at least 0.9, where 1 is the maximum; inactive means score below 0.9.

Sequence of Tumor necrosis factor (Homo sapiens) (P01375 whole entry, looked up): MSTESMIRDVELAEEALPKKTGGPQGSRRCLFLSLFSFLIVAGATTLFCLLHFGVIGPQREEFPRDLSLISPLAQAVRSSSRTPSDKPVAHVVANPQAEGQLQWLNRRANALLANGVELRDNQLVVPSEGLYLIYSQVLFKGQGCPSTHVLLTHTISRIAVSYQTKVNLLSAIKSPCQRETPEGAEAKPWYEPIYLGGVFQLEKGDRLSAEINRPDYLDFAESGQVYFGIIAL
Sequence of E-selectin (Homo sapiens) (P16581 whole entry, looked up): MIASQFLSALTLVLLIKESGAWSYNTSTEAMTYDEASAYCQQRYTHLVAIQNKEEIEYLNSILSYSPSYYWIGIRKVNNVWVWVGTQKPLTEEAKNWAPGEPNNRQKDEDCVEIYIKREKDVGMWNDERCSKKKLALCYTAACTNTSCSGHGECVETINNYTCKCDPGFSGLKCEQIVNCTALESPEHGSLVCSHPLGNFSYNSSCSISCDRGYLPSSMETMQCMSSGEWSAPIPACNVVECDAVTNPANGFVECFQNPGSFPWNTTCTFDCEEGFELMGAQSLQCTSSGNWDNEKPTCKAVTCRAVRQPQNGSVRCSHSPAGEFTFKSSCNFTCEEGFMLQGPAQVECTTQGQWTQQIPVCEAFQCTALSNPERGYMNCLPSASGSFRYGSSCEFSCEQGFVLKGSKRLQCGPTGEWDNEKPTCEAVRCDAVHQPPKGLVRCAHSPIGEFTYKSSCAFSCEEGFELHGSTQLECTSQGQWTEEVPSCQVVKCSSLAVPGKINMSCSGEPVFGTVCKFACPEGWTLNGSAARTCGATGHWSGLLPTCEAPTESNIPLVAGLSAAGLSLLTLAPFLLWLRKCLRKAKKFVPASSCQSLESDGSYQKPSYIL

With `C[C@]12CC[C@@H]3c4ccc(O)cc4CC[C@H]3[C@@H]1C[C@@H](O)[C@@H]2O`, the result in assay [1], in assay [2], in assay [3], in assay [4], in assay [5] and in assay [6] was inactive. Further, the result in assay [7], in [8], in assay [9], in [10], in [11] and in [12] was inactive. In addition, the result in [13], in assay [14], in [15] and in assay [16] was inactive.

By AC50 is commonly meant the midpoint of the concentration-response curve, whichever way the signal moves. For the compound `Cc1ccc(N=Nc2c(O)ccc3ccccc23)c(C)c1`, the result in [1], in [2], in assay [3], in [4], in [17] and in assay [7] was inactive. The outcome in assay [8], in assay [9], in [10], in [11], in assay [12] and in [14] was inactive. Also, in assay [16], the result was inactive. In addition, the figures for the half-maximal activity concentration (AC50) in [5], in assay [13] and in [15] were 7.3 µM (active), 4.15 µM (active) and 4.79 µM (active), respectively.

Consider `N=C(N)c1ccc(OCCCCCOc2ccc(C(=N)N)cc2)cc1`, for which the outcome in assay [2], in [3], in assay [5], in assay [6], in [7] and in assay [8] was inactive. Also, the result in [10], in assay [11], in assay [12], in assay [13] and in [16] was inactive. Further, the AC50 in assay [4] was 13.5 µM (active); in assay [9], 1.21 µM (active); in [14], 6.91 µM (active); in [15], 13.6 µM (active).

In the case of `O=C(NO)c1ccccc1`, the result in assay [1], in [2], in [3], in assay [4], in assay [5] and in [7] was inactive. In addition, the outcome in assay [8], in assay [9], in assay [10], in [11], in [12] and in [13] was inactive. The result in [14], in [15] and in assay [16] was inactive.

On to `O=P(O)(O)CCC(F)(F)C(F)(F)C(F)(F)C(F)(F)C(F)(F)C(F)(F)F`, for which the result in assay [2], in assay [3], in assay [4], in [5], in assay [6] and in assay [17] was inactive. The result in [7], in [8], in [9], in [10], in assay [11] and in [12] was inactive. Also, the outcome in assay [13], in assay [14], in assay [15] and in assay [16] was inactive. Besides, in assay [5], the AC50 is 5.95 µM (active).

Consider `O=C(CC(=O)C(F)(F)C(F)(F)C(F)(F)F)c1cccs1`, for which the result in [1], in assay [3], in assay [4] and in [5] was inactive. Moreover, the AC50 is 30 µM (active) and 40.4 µM (active) in assay [2]; 30 µM (active) in assay [4]; 10.4 µM (active) in assay [5]; 23.1 µM (active) and 28.6 µM (active) in assay [7]; 17 µM (active) and 16.2 µM (active) in assay [8]; 17.6 µM (active) and 30 µM (active) in [9]. The concentration at half-maximal activity (AC50) was 37.4 µM (active) and 41.6 µM (active) in assay [10]; 30 µM (active) and 43.1 µM (active) in [11]; 48.3 µM (active) and 53.4 µM (active) in assay [12]; 44.8 µM (active) and 43.6 µM (active) in assay [13]; 3.52 µM (active) and 10.7 µM (active) in assay [14]; 13.5 µM (active) and 13.3 µM (active) in assay [15]. The concentration at half-maximal activity (AC50) in assay [16] was 29.9 µM (active) and 48.5 µM (active).

Source of the values: PubChem BioAssay (EPA / NIEHS).
